Reference: PubChem BioAssay (Tox21)
Records with an inconclusive call do not appear. Activity calls are given as the source filed them. Unless noted, calls follow the shape of the dose curve; as a rule, active = well fitted curve in the direction sought with a large enough effect in the repeat runs; inconclusive = weak or mixed curves; inactive = no such curve, though single readings can be large; an effect the other way counts as inactive or inconclusive.

Legend:
[1] = qHTS assay to identify small molecule antagonists of the retinoic acid receptor (RAR) signaling pathway (AID 1159552; also: nearly all actives have a fitted effect of over 50% in size; also: potency is read from the fitted curve at half-maximal effect)
Outline: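 Test chemicals and DMSO controls were pin-transferred onto C3RL4 cells a day after seeding; retinol (1 uM final) followed at once. Luminescent reporter output was quantified after 6 hr of co-incubation and 30 min with detection reagent.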

[2] = qHTS assay to identify small molecule antagonists of the estrogen related receptor (ERR) signaling pathway from Tox21 library - cell viability counter screen (AID 1224834); also: nearly all actives have a fitted effect of over 30% in size; also: potency is read from the fitted curve at half-maximal effect
Outline: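 CellTiter-Fluor fluorescence measured; ERR cells; 17.5 h compound incubation at 37 C; 30 min reagent step.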

[3] = target: Luciferin 4-monooxygenase (Photinus pyralis) (UniProt P08659); assay: qHTS assay to identify small molecule inhibitors of firefly luciferase (AID 1224835); also: series mostly up to about 120 µM; nearly all actives have a fitted effect of over 25% in size
Sequence of Luciferin 4-monooxygenase (Photinus pyralis) (P08659 whole entry, looked up): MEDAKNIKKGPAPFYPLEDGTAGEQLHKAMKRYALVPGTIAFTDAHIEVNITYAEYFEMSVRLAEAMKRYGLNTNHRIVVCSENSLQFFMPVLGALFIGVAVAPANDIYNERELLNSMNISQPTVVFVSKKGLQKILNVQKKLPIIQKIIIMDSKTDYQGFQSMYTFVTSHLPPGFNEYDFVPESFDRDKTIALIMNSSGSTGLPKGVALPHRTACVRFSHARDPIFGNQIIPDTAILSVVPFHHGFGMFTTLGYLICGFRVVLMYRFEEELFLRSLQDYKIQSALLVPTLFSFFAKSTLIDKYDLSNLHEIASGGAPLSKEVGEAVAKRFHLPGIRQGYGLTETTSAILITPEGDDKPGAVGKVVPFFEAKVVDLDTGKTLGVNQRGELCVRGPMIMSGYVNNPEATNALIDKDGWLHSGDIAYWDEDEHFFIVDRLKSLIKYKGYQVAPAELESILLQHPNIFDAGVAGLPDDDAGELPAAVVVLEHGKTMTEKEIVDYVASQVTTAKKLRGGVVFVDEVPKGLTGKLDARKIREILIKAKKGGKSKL
Outline: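 Quantitative HTS format; KM concentrations of both substrates. Purified P. pyralis FLuc activity quantified from luminescence images.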

[4] = qHTS assay to identify small molecule agonists of the constitutive androstane receptor (CAR) signaling pathway - cell viability counter screen (AID 1224836); also: nearly all actives have a fitted effect of over 45% in size; also: potency is read from the fitted curve at half-maximal effect; as to viability change, negative = cytotoxic: series mostly up to about 92 µM
Outline: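 23 h treatment, 37 C, 5% CO2. Cell line: HepG2 stably expressing hCAR with a CYP2B6-2.2kb construct. Co-treatment: PK11195, 0.75 uM final. Read-out: CellTiter-Fluor fluorescence intensity.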

[5] = qHTS assay to identify small molecule antagonists of the constitutive androstane receptor (CAR) signaling pathway - cell viability counter screen (AID 1224837); also: nearly all actives have a fitted effect of over 45% in size; also: potency is read from the fitted curve at half-maximal effect; as to activity change, negative = cytotoxicity: series mostly up to about 92 µM
Outline: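 Using CellTiter-Fluor, viability is scored in HepG2 cells stably carrying hCAR and a 2.2kb CYP2B6 reporter after 23 hr compound exposure across 15 concentrations, with CITCO present at 50 nM.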

[6] = qHTS assay to identify small molecule antagonists of the estrogen related receptor signaling pathway with the pleiotropic PPARgamma coactivator (PGC) from Tox21 10K library - cell viability counter screen (AID 1224840; active = well fitted cell-killing curve with a large enough effect in the repeat runs, not every such curve was filed as active; also: nearly all actives have a fitted effect of over 40% in size; also: potency is read from the fitted curve at half-maximal effect)
Outline: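 Here the PGC/ERR cells serve as a cytotoxicity control: they are exposed to compounds for 17.5 hours at 37 C, and live-cell signal is quantified using CellTiter-Fluor fluorescence.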

[7] = target: Thyrotropin receptor (Homo sapiens) (UniProt P16473); assay: qHTS assay to identify small molecule agonists of the thyroid stimulating hormone receptor (TSHR) signaling pathway (AID 1224843; calls by dose curve; also: nearly all actives have a fitted effect of over 45% in size)
Sequence of Thyrotropin receptor (Homo sapiens) (P16473 whole entry, looked up): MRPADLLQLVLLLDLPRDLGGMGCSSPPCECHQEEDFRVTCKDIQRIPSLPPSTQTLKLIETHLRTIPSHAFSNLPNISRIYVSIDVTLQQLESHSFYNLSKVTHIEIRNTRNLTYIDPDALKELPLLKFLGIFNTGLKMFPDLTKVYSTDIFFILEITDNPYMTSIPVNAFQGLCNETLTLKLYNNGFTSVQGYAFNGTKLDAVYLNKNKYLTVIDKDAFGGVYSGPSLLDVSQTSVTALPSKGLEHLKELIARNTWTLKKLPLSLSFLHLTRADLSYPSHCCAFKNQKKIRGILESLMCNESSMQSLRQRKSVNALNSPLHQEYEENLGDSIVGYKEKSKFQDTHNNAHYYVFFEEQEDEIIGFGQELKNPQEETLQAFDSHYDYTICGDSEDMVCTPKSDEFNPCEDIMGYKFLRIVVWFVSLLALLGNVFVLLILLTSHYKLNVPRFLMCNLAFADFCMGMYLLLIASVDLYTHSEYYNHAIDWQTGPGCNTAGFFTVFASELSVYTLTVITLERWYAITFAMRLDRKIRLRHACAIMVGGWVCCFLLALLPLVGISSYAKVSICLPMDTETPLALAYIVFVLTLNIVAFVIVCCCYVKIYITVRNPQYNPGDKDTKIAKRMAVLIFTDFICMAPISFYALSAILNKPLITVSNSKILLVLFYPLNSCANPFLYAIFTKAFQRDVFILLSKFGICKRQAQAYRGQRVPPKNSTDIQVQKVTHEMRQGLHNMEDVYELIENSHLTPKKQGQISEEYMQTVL
Outline: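 Cell line HEK293 with TSHR; density 800/well. Exposure 30 min RT. Readout HTRF cAMP (cAMP-d2/anti-cAMP-cryptate), 1 h RT before reading.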

[8] = qHTS assay to identify small molecule agonists of the hypoxia (HIF-1) signaling pathway - cell viability counter screen (AID 1224844; calls by dose curve; also: nearly all actives have a fitted effect of over 50% in size)
Outline: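 Multiplexed with the HRE beta-lactamase assay, this viability read used CellTiter-Glo luminescence (30 min, RT) on HRE-bla ME-180 cells treated 17 hrs with compounds in 0.5% dialyzed FBS medium.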

[9] = qHTS assay to identify small molecule agonists of H2AX (AID 1224845; active = well fitted activation curve with a large enough effect in the signal ratio in the repeat runs, not every such curve was filed as active; the % refers to the signal ratio; also: potency is read from the fitted curve at half-maximal effect)
Outline: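 Wild-type CHO-K1 cells plated overnight, then exposed 3 hr at 37C to compounds at 15 concentrations (0.76% DMSO). Lysed, then HTRF anti-pH2AX(S139)-cryptate/anti-H2AX-d2 detection after 24 hr at room temperature; emissions 665 and 620 nm.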

[10] = target: Nuclear receptor subfamily 1 group I member 3 (Homo sapiens) (UniProt Q14994); assay: qHTS assay to identify small molecule antagonists of the constitutive androstane receptor (CAR) signaling pathway (AID 1224838);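 also: HepG2 cells stably expressing hCAR with CYP2B6 luciferase reporter stimulated by CITCO; nearly all actives have a fitted effect of over 40% in size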
Sequence of Nuclear receptor subfamily 1 group I member 3 (Homo sapiens) (Q14994 whole entry, looked up): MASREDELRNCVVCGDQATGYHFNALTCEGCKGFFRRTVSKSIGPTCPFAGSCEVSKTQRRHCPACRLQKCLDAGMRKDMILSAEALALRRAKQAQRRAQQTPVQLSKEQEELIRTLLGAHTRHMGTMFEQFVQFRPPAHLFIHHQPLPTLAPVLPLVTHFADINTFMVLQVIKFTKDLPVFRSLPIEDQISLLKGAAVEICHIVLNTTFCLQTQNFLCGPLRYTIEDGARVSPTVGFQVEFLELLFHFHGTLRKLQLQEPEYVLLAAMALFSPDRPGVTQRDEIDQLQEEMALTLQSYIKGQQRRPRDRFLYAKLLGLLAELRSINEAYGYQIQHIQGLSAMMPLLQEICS
Outline: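 Reporter luminescence was quantified after 24 h exposure of hCAR/CYP2B6-2.2kb double-stable HepG2 cells to compounds at 15 concentrations in the presence of 50 nM CITCO final.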

[11] = qHTS assay to identify small molecule agonists of the estrogen related receptor signaling pathway with the pleiotropic PPARgamma coactivator (PGC) from Tox21 10K library (AID 1224842); also: nearly all actives have a fitted effect of over 15% in size
Outline: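 PGC/ERR reporter cells (NTP line) were seeded 2,000 per well, rested 6 h at 37 C/5% CO2, then pin-dosed with compounds in DMSO for 18 h at 37 C; luciferase read by One-Glo luminescence after 30 min at room temperature.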

[12] = qHTS assay to identify small molecule antagonists of the estrogen related receptor signaling pathway with the pleiotropic PPARgamma coactivator (PGC) from Tox21 10K library (AID 1224841; call rule not given here; also: actives are mostly falling curves and most rising ones were filed inactive; nearly all actives have a fitted effect of over 50% in size; also: potency is read from the fitted curve at half-maximal effect; as to activity, negative = inhibition: series mostly up to about 92 µM)
Outline: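 Each well held 2,000 PGC/ERR cells, pre-incubated six hours (37 C, 5% CO2). Test substances in DMSO were added by pin tool and left for 18 h at 37 C before luciferase detection by One-Glo.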

[13] = target: Nuclear receptor subfamily 1 group I member 3 (Homo sapiens) (UniProt Q14994); assay: qHTS assay to identify small molecule agonists of the constitutive androstane receptor (CAR) signaling pathway (AID 1224839);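 also: HepG2 cells stably carrying human CAR and a CYP2B6 luciferase reporter; series mostly up to about 92 µM; nearly all actives have a fitted effect of over 15% in size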
Outline: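 Compounds tested at 15 concentrations on HepG2 cells stably harbouring hCAR and CYP2B6-2.2kb reporter constructs, co-treated with PK11195 (0.75 uM final), 24 h at 37 C; luminescent reporter signal quantified.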
% is scaled to controls: 0 for no effect and ±100 for the full control effect.

CCCCCCCCCCCCCc1ccccc1
inactive: Potency [1] | Potency [2] | Potency [3] | Potency [4] | Potency [5] | Potency [6] | Potency [7] | Potency [8] | Potency [9]

COc1cccc(O)c1
inactive: Potency [1] | Potency [2] | Potency [3] | Potency [4] | Potency [5] | Potency [10] | Potency [6] | Potency [8] | Potency [9]

Cn1cccc1
inactive: Potency [1] | Potency [2] | Potency [3] | Potency [4] | Potency [5] | Potency [6] | Potency [11] | Potency [7] | Potency [9]

Clc1cccnc1
inactive: Potency [1] | Potency [2] | Potency [3] | Potency [4] | Potency [5] | Potency [6] | Potency [7] | Potency [8] | Potency [9]

O=S(O)O
inactive: activity, negative = inhibition [1] 5.26% [at 19 µM] | viability change, negative = cytotoxic [2] 0.472% [at 19 µM] | activity change, negative = inhibition [3] -0.0072% [at 23.6 µM] | viability change, negative = cytotoxic [4] 7.71% [at 19 µM] | activity change, negative = cytotoxicity [5] -3.41% [at 19 µM] | activity, negative = inhibition [10] -9.95% [at 19 µM] | viability change, negative = cytotoxic [6] -6.77% [at 19 µM] | activation [7] 2.79% [at 19 µM] | activation (H2AX phosphorylation) [9] -2.47% [at 31.6 µM]

c1ccc2c(c1)CCC2
inactive: Potency [1] | Potency [2] | Potency [3] | Potency [4] | Potency [5] | Potency [10] | Potency [6] | Potency [7] | Potency [8] | Potency [9]

CCC(C)C(=O)OC (stereo not drawn)
inactive: Potency [1] | Potency [2] | Potency [3] | Potency [4] | Potency [5] | Potency [6] | Potency [11] | Potency [7] | Potency [8] | Potency [9]

CCCCCCCC(OC)OC
inactive: Potency [1] | Potency [2] | Potency [3] | Potency [4] | Potency [5] | Potency [10] | Potency [6] | Potency [7] | Potency [9]

CCCCCCCC(C)=O
inactive: Potency [1] | Potency [2] | Potency [3] | Potency [4] | Potency [5] | Potency [6] | Potency [7] | Potency [8]

CNC(=S)NN
active: Potency [1] 43.3 µM | Potency [2] 15.4 µM | Potency [4] 43.3 µM | Potency [5] 17.2 µM | Potency [6] 13.7 µM | Potency [12] 9.69 µM | Potency [9] 89.8 µM
inactive: Potency [3] | Potency [11] | Potency [7]

Cc1cc(C)c(C=O)c(C)c1
inactive: Potency [1] | Potency [2] | Potency [3] | Potency [4] | Potency [5] | Potency [6] | Potency [7] | Potency [8] | Potency [9]

CC(=O)OC1CCCCC1
inactive: Potency [1] | Potency [2] | Potency [3] | Potency [4] | Potency [5] | Potency [6] | Potency [11] | Potency [7] | Potency [8] | Potency [9]

O[C@@H](c1cc(C(F)(F)F)nc2c(C(F)(F)F)cccc12)[C@H]1CCCCN1
inactive: Potency [3] | Potency [13] | Potency [11] | Potency [7]
active: Potency [1] 23.7 µM | Potency [2] 29.8 µM | Potency [4] 29.8 µM | Potency [5] 29.8 µM

C=CC(C)(CCC=C(C)C)OC(=O)/C=C/c1ccccc1 (stereo not drawn)
inactive: Potency [1] | Potency [2] | Potency [3] | Potency [4] | Potency [5] | Potency [10] | Potency [6] | Potency [7] | Potency [8]

CC1=CP(=O)(c2ccccc2)CC1 (stereo not drawn)
inactive: Potency [1] | Potency [2] | Potency [3] | Potency [4] | Potency [5] | Potency [6] | Potency [12] | Potency [11] | Potency [7] | Potency [8] | Potency [9]

CC(C)(C)c1n[nH]c(=O)n(N)c1=O
inactive: Potency [1] | Potency [2] | Potency [3] | Potency [4] | Potency [5] | Potency [6] | Potency [12] | Potency [11] | Potency [7] | Potency [9]

CCC(=O)CC(C)CC (stereo not drawn)
inactive: activity, negative = inhibition [1] -2.26% [at 0.349 µM] | viability change, negative = cytotoxic [2] 2.01% [at 0.349 µM] | activity change, negative = inhibition [3] 4.97% [at 0.435 µM] | viability change, negative = cytotoxic [4] -0.276% [at 0.349 µM] | activity change, negative = cytotoxicity [5] 5.84% [at 0.349 µM] | viability change, negative = cytotoxic [6] 0.87% [at 0.349 µM] | activation [7] 6.29% [at 0.349 µM] | activity change, negative = cytotoxicity [8] 2.65% [at 0.29 µM] | activation (H2AX phosphorylation) [9] 0.83% [at 0.582 µM]

Clc1cc(Cl)c(-c2c(Cl)c(Cl)cc(Cl)c2Cl)cc1Cl
inactive: Potency [1] | Potency [2] | Potency [3] | Potency [4] | Potency [5] | Potency [6] | Potency [7] | Potency [8] | Potency [9]

O=C(O)c1cccc(Cl)n1
inactive: Potency [1] | Potency [2] | Potency [3] | Potency [4] | Potency [5] | Potency [6] | Potency [7] | Potency [9]

CCc1c(C(=O)O)c(=O)cnn1-c1ccc(Cl)cc1
inactive: Potency [1] | Potency [2] | Potency [3] | Potency [4] | Potency [5] | Potency [6] | Potency [11] | Potency [7] | Potency [9]

OCCN1CN(CCO)CN(CCO)C1
inactive: Potency [1] | Potency [2] | Potency [3] | Potency [4] | Potency [5] | Potency [10] | Potency [6] | Potency [7] | Potency [9]
